Among the data in PubChem BioAssay AID1255 (The Scripps Research Institute Molecular Screening Center, 2008) are inhibition values, retold here.

Among all 1,200 compounds or so, about 330 (28%) were called active. The list is a sample of the results. Unmarked numbers belong to inactive results. Rule as the data show it: active = inhibition above about 17%; inactive = the rest.

Chain of Neuropeptide Y receptor type 2 (Homo sapiens) (P49146 whole entry, looked up): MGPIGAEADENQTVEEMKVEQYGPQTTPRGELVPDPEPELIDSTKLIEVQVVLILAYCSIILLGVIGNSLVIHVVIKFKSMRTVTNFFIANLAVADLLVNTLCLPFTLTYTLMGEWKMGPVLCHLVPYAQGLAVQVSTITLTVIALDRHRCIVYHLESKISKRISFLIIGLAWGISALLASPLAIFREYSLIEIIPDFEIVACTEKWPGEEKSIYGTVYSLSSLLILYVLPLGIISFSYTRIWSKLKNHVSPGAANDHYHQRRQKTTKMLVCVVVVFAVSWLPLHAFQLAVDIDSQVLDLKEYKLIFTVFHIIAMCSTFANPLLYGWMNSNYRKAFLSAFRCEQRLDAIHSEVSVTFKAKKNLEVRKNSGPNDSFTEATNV

The test concerns the target Neuropeptide Y receptor type 2 (Homo sapiens) (UniProt P49146). As to the kind of experiment: blockade of human NPY-Y2 in cells – HEK293-CNG cells, membrane potential fluorescence, triplicate, counter-screen for NPY-Y1 antagonist project, confirmation (AID 1255).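 Also: 0% = DMSO with agonist challenge and 100% = reference antagonist.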 To be noted: antagonism, at 3.6 µM, hits give high values, cells given NPY, then isoproterenol.
Turning to `CCOC(=O)CSc1nc2c(sc(=S)n2CCc2ccccc2)c(=O)n1Cc1ccco1`, the inhibition was 14.4%.
In the case of `Cc1ccc2nc(-c3ccccn3)cc(C(=O)Nc3ccc4c(c3)OCO4)c2c1` it was 25.5% (active).
With `CCCCc1c(O)nc2n(c1=O)CCS2`, the inhibition was 2.74%.
For the molecule `c1ccc(-c2ccccc2OCCN2CCCCC2)cc1`, the inhibition is 6.63%.
As to `OCC1(CCc2ccccc2)CCN(Cc2ccc3nsnc3c2)CC1`, the inhibition was 9.39%.
Consider `O=S(=O)(O)c1nc2ccccc2n1Cc1ccc(Cl)cc1`, for which the inhibition was 5.74%.
For `c1ccc2c(NC3C4CC5CC(C4)CC3C5)nc(N3CCOCC3)nc2c1` (stereo not drawn) the value was 30.1% (active); for `CS(=O)(=O)N1CCCC(C(=O)N2CCOCC2)C1` (stereo not drawn), 0.64%.
Consider `O=C(Cc1cccs1)N(CC1CCCO1)C1(C(=O)NC2CCCCC2)CCCCC1` (stereo not drawn), for which the inhibition was 11.1%.
As to `C/C(=N\NC(=S)NCc1ccccc1)c1ccc(Cl)cc1`, the inhibition is 5.13%.
As for `Cc1ccc(SCCC(=O)OCC(=O)Nc2ncc(Cl)cc2Cl)cc1`, the inhibition is 5.65%.
In the case of `CN(C)CCCCCN(C)Cc1cc2ccccc2o1` it was 14.4%.
`CC(Nc1nc(N2CCN(CCO)CC2)nc2ccccc12)c1ccccc1` (stereo not drawn): the inhibition was 10.1%.
Consider `CCS(=O)(=O)n1nc(-c2ccccc2)nc1SCc1ccccc1`, for which the inhibition is 13.4%.
As to `CCCCn1nc(C(=O)N2CCc3ccccc32)c2ccccc2c1=O`, the inhibition was 3.7%.
On to `CC(Oc1ccc2ccccc2c1)C(=O)NNC(=S)NC(=O)c1ccco1` (stereo not drawn), for which the inhibition is 10.2%.
For `O=C(NCCCN1CCOCC1)c1cnn2c(-c3ccccc3)cc(-c3ccccc3)nc12` the value was 18.8% (active).
In the case of `OC(COCCC12CC3CC(CC(C3)C1)C2)CN1CCCCC1` (stereo not drawn) it was 12.7%; in that of `NC(N)=N/N=C/c1ccc(OCc2ccc(Cl)cc2Cl)cc1`, 30.3% (active).
For `CC(C)(C)NCc1cc(Br)ccc1OC1CCCC1` the value was 10.4%.
With `CCOC1CCCCC1NS(=O)(=O)c1ccc(Cl)cc1` (stereo not drawn), the inhibition is 1.15%.
For `COc1ccc(C2Nc3ccccc3C(=O)N2Cc2ccccc2)cc1Cn1nnc2ccccc21` (stereo not drawn), the inhibition is 8.37%.
Regarding `COc1ccc(CCN(C(=O)COc2ccccc2)c2nc(-c3ccccc3)cs2)cc1OC`, the inhibition is 17.3% (active).
For the molecule `Cc1ccc(Cn2c(NC(=O)c3ccco3)nc3ccccc32)cc1`, the inhibition is 24.2% (active).
With `COC(=O)c1ccc(C(NC(=O)OCc2ccccc2)/C(C)=C/[C@@H](C)C(=O)NCc2ccc(OC)c(OC)c2)cc1` (stereo partly drawn), the inhibition is 12.9%.
For the molecule `CCOC(=O)c1nn(-c2cccc(C)c2)cc1C(=O)c1ccccc1`, the inhibition is 6.78%.
Consider `CCCOc1ccc2c3c(c(=O)oc2c1OCCC)CCC3`, for which the inhibition is 15.6%.
Consider `O=C(/C=C/c1ccco1)Nc1cccc(-c2nc3ccccc3[nH]2)c1`, for which the inhibition is 7.24%.
In the case of `Oc1ccc(-c2[nH]ncc2-c2nc3ccccc3s2)c(O)c1` it was 3.58%; in that of `CCCCCCC(=O)Nc1nc(C)c(-c2csc(Nc3cccc(OC)c3)n2)s1`, 2.61%.
For the molecule `COc1cccc(CNCCc2c[nH]c3ccccc23)c1OCc1ccccc1F`, the inhibition is 16.7%.
As for `CCC(=O)c1c[nH]c(C(=O)NCC2CCCO2)c1` (stereo not drawn), the inhibition is 2.61%.
In the case of `O=C(CSc1nnnn1C1CCCC1)Nc1ccc2c(c1)OCCO2` it was 7.69%; in that of `O=C1c2cccnc2C(Nc2ccc(S(=O)(=O)N3CCCCCC3)cc2)N1Cc1ccccc1` (stereo not drawn), 2.58%.
As to `O=C(CN1CCN(c2ncc(C(F)(F)F)cc2Cl)CC1)Nc1ccc2c(c1)OCO2`, the inhibition was 18.4% (active).
For `COc1ccc(C(=O)CSc2nnc(COc3ccccc3)n2Cc2ccco2)cc1` the value was 6.65%; for `CC(C)Cn1cnc2c1c(=O)n(CC(O)c1ccccc1)c(=O)n2CC(C)C` (stereo not drawn), -0.53%; for `COc1ccc(C(c2nnnn2C2CCCCC2)N2CCN(c3ccccc3F)CC2)cc1` (stereo not drawn), 10.2%.
For `O=C(CSc1nc2cc3c(cc2c(=O)n1CCC1=CCCCC1)OCO3)NCc1ccco1` the value was 2.11%; for `Cc1ccc(/C=N/NC(=O)COc2ccccc2-c2ccccc2)cc1`, 28.1% (active).
`COc1ccccc1C1C2=C(COC2=O)Nc2cc3c(cc21)OCO3` (stereo not drawn): the inhibition was 10.6%.
Turning to `Cc1cc(C(C)(C)C)oc1C(=O)N(CC(=O)NC1CCCC1)Cc1ccc(Cl)cc1`, the inhibition was 19.8% (active).
With `Cc1ccccc1Nc1scc(-c2ccc(Br)cc2)[n+]1-c1ccccc1C`, the inhibition was 12.3%.
On to `COc1ccc(-c2[nH]nc(-c3ccccc3)c2-c2nc3ccccc3[nH]2)cc1`, for which the inhibition is 17%.
Take `Cc1ccc(C(=O)C[n+]2cc(-c3ccccc3)n3c2CCCCC3)cc1`: the inhibition was 14.5%.
In the case of `CC(=O)N1CC(C)c2scc(C)[n+]2-c2ccccc21` (stereo not drawn) it was 3.05%.
Regarding `CCCSc1nc(NCc2ccco2)c2c3c(sc2n1)COC(C)(CC)C3` (stereo not drawn), the inhibition was 12.4%.
Regarding `CCc1ccc(CNC(=O)C2CCCN(c3nc4ccccc4o3)C2)cc1` (stereo not drawn), the inhibition was 11%.
For `O=C(c1cc(-c2ccc(O)cc2)on1)N1CCCc2ccccc21`, the inhibition was 2.92%.
For the molecule `CCOC(=O)N1CCN(S(=O)(=O)c2ccc(C(=O)Nc3ccc(F)cc3F)cc2)CC1`, the inhibition was 10.3%.
In the case of `Cc1ccc(C(=O)N/C(=C/c2ccc(-c3cccc([N+](=O)[O-])c3)o2)C(=O)NCCCN(C)C)cc1` it was 13.8%.
On to `Clc1ccccc1-c1cc(COc2ccc3ccccc3c2)no1`, for which the inhibition is 18.4% (active).
For `Cc1ccc(N2C(=O)C3N=NN(CC(=O)N4N=C(c5cccc6ccccc56)CC4c4ccccc4)C3C2=O)cc1` (stereo not drawn), the inhibition was 5.5%.
In the case of `CC(=O)OC(C)C[N+](C)(C)C` (stereo not drawn) it was 12.9%; in that of `CCCCCCCCn1c2c(c(=N)c3c1CCC3)CCCC2`, 44.6% (active).
As for `COc1ccccc1N1CCN(C(=O)CN(Cc2ccc(Cl)cc2)S(C)(=O)=O)CC1`, the inhibition is 3.69%.
In the case of `Fc1ccc(-c2nnc(CSc3nnc(-c4ccc5c(c4)OCO5)o3)o2)cc1`, the inhibition is 9.04%.
Turning to `Cc1ccc(-c2cc(C(=O)N3CCc4ccccc4C3)no2)cc1`, the inhibition is 12.8%.
`CCN1CCN(CCNC(=O)c2ccc(/C=C3/Sc4ccccc4N(Cc4cccc(C)c4)C3=O)cc2)CC1`: the inhibition was 27% (active).
Regarding `COC(=O)c1ccc(COC(=O)c2c(C)nn(Cc3ccccc3Cl)c2Cl)o1`, the inhibition was 8.24%.
As to `COC(=O)C1=C(Nc2ccc(C)cc2)C=C(C)C(C(=O)OC)C1c1ccc(F)cc1` (stereo not drawn), the inhibition is 15.2%.
Regarding `O=C(NCCc1ccc2c(c1)OCCO2)c1cc2ccccc2o1`, the inhibition is 14.6%.
For `Cc1nc(-c2ccccc2)sc1C(=O)/C=C/c1ccccc1`, the inhibition is 16.5%.
As for `Cc1cc(C)c2[nH]c(=O)c(CN(Cc3ccccc3)C(=S)NCCCN(C)C)cc2c1`, the inhibition is 26.7% (active).
On to `CC1CN(CCCOc2ccccc2-c2ccccc2)CC(C)O1` (stereo not drawn), for which the inhibition is 6.39%.
As to `COc1cc2c(C(=O)N3CCN(C)CC3)c(CSc3ccccc3)n(C)c2cc1Br`, the inhibition was 19.6% (active).
For `CCCOC(=O)c1[nH]c2c(c1C)C(=O)CC(c1cccs1)C2` (stereo not drawn) the value was 16.7%.
With `CCCC(=O)Nc1nc2ccc(NC(=O)c3c(F)c(F)c(OC)c(F)c3F)cc2s1`, the inhibition is 11.5%.
